Laboratory results as given in the supplement of paper PMC8728848.
The full list was thinned out, with the strongest signals kept by preference.

Columns and labels:
Assay in all cases: glycan array binding signal (z-score within array); higher = stronger binding
Settings in all cases: glycan notation: IUPAC condensed, linker removed
[1] = biological target: Fuc(a1-2)Gal
How it was run: (§1)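 The binding signal is a Z-score computed within each array and averaged over linkers. Arrays of the same protein sequence at different concentrations or buffers were also averaged together. Data originate from 3228 arrays in the Consortium for Functional Glycomics database, kept only where the protein sequence was available.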

[2] = biological target: Fuc(a1-2)Gal(b1-3)GlcNAc(b1-2)Man(a1-3)[Fuc(a1-2)Gal(b1-3)GlcNAc(b1-2)Man(a1-6)]Man(b1-4)GlcNAc(b1-4)[Fuc(a1-6)]GlcNAc
How it was run: as §1

[3] = biological target: Fuc(a1-2)Gal(b1-3)[Fuc(a1-4)]GlcNAc
How it was run: as §1

[4] = biological target: Fuc(a1-2)Gal(b1-4)Glc
How it was run: as §1

[5] = biological target: Fuc(a1-2)Gal(b1-4)[Fuc(a1-3)]GlcNAc(b1-2)[Fuc(a1-2)Gal(b1-4)[Fuc(a1-3)]GlcNAc(b1-4)]Man(a1-3)[Fuc(a1-2)Gal(b1-4)[Fuc(a1-3)]GlcNAc(b1-2)Man(a1-6)]Man(b1-4)GlcNAc(b1-4)GlcNAc
How it was run: as §1

[6] = biological target: Fuc(a1-2)[Gal(a1-4)]Gal(b1-4)GlcNAc
How it was run: as §1

[7] = biological target: Fuc(a1-3)[Gal(b1-4)]GlcNAc(b1-2)Man(a1-3)[Fuc(a1-3)[Gal(b1-4)]GlcNAc(b1-2)Man(a1-6)]Man(b1-4)GlcNAc(b1-4)[Fuc(a1-6)]GlcNAc
How it was run: as §1

[8] = biological target: Fuc(a1-3)[Gal(b1-4)]GlcNAc6S
How it was run: as §1

[9] = biological target: Fuc(a1-3)[GalNAc(b1-4)]GlcNAc
How it was run: as §1

[10] = biological target: Gal(a1-3)Gal(b1-3)GlcNAc(b1-2)Man(a1-3)[Gal(a1-3)Gal(b1-3)GlcNAc(b1-2)Man(a1-6)]Man(b1-4)GlcNAc(b1-4)GlcNAc
How it was run: as §1

[11] = biological target: Gal(a1-3)Gal(b1-4)GlcNAc(b1-6)GalNAc
How it was run: as §1

[12] = biological target: Gal(a1-4)Gal(b1-4)Glc
How it was run: as §1

[13] = biological target: Gal(a1-4)Gal(b1-4)GlcNAc(b1-2)Man(a1-3)[Gal(a1-4)Gal(b1-4)GlcNAc(b1-2)Man(a1-6)]Man(b1-4)GlcNAc(b1-4)GlcNAc
How it was run: as §1

[14] = biological target: Gal(b1-3)GalNAc
How it was run: as §1

[15] = biological target: Gal(b1-3)GalNAc(a1-3)[Fuc(a1-2)]Gal(b1-4)Glc
How it was run: as §1

[16] = biological target: Gal(b1-3)GalNAc(a1-3)[Fuc(a1-2)]Gal(b1-4)GlcNAc
How it was run: as §1

[17] = biological target: Gal(b1-3)GalNAc(b1-4)Gal(b1-4)Glc
How it was run: as §1

[18] = biological target: Gal(b1-3)GlcNAc(b1-2)Man(a1-3)[GlcNAc(b1-4)][Gal(b1-3)GlcNAc(b1-2)Man(a1-6)]Man(b1-4)GlcNAc(b1-4)GlcNAc
How it was run: as §1

[19] = biological target: Gal(b1-3)[Fuc(a1-4)]GlcNAc(b1-2)Man(a1-3)[Gal(b1-3)[Fuc(a1-4)]GlcNAc(b1-2)Man(a1-6)]Man(b1-4)GlcNAc(b1-4)[Fuc(a1-6)]GlcNAc
How it was run: as §1

[20] = biological target: Gal(b1-4)GlcNAc(b1-2)Man
How it was run: as §1

[21] = biological target: Gal(b1-4)GlcNAc(b1-2)Man(a1-3)[Man(a1-6)]Man(b1-4)GlcNAc(b1-4)GlcNAc
How it was run: as §1

[22] = biological target: Gal(b1-4)GlcNAc(b1-2)[Gal(b1-4)GlcNAc(b1-4)]Man(a1-3)[Gal(b1-4)GlcNAc(b1-2)Man(a1-6)]Man(b1-4)GlcNAc(b1-4)GlcNAc
How it was run: as §1

[23] = biological target: Gal(b1-4)GlcNAc(b1-3)Gal(b1-4)Glc
How it was run: as §1

[24] = biological target: Gal6S(b1-3)GlcNAc6S
How it was run: as §1

B1: B1257 (Bifidobacterium sp) (protein)
chain: MKKSIRLVAAIAALAMTAGISACGSSTNGNQAKSDVTAQDVETALTDTSKNVELTVWAYSAKQMEPTVKAFEKKYPHIKINFVNTGAAGDHFTKFQNVVQAQKDIPDVVQMGANKFQQFAVSGALLNFANDSIEKAWSKLYTKTAWAQVHYAGGLYGAPQDATPLANYVRKDILDEHNLQVPESWEDIYNEGIKLHKEDSNKYMGILGSDISFFTNLYRSVGARLWKVNSVDDVELTMNSGKAKEFTEFLQKCLKDGVLEGGTVFTDEFNRSINDGRYATFINENWMGNTYKEQNPSLKGKMVVAAPPSWKGQPYQSSSVGSMMSVSAACPKEKQAAALAFINWLDSDKDAIQSWQDTNNGNFFMAASVYQDDENQRNKKETDGYYANDDVNAVYFDSMDKVNTDWEYLPFMSQVEVVFNDVIVPQMNENGDLVGAMAKAQQELKTYAKDNGFKVTTDAD
- glycan array binding signal (z-score) [1]: 23.9
- glycan array binding signal (z-score) [2]: 0.153
- glycan array binding signal (z-score) [3]: -0.158
- glycan array binding signal (z-score) [4]: 3.8
- glycan array binding signal (z-score) [5]: 0.025
- glycan array binding signal (z-score) [6]: -0.086
- glycan array binding signal (z-score) [7]: 0.166
- glycan array binding signal (z-score) [8]: -0.027
- glycan array binding signal (z-score) [9]: 0.046
- glycan array binding signal (z-score) [10]: 0.027
- glycan array binding signal (z-score) [11]: -0.213
- glycan array binding signal (z-score) [12]: -0.023
- glycan array binding signal (z-score) [13]: 0.48
- glycan array binding signal (z-score) [14]: 0.28
- glycan array binding signal (z-score) [15]: 0.314
- glycan array binding signal (z-score) [16]: -0.014
- glycan array binding signal (z-score) [17]: -0.085
- glycan array binding signal (z-score) [18]: 0.324
- glycan array binding signal (z-score) [19]: 0.461
- glycan array binding signal (z-score) [20]: -0.056
- glycan array binding signal (z-score) [21]: -0.051
- glycan array binding signal (z-score) [22]: -0.081
- glycan array binding signal (z-score) [23]: 0.301
- glycan array binding signal (z-score) [24]: -0.051
